The values that follow come from PubChem BioAssay AID504408 (Broad Institute, 2011).

Molecules are shown by their SMILES. Among all 300,000 compounds or so, about 5,200 (1.7%) were called active. This is one part of a sample in which actives are shown more often than they occur.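 Rule for the calls: active = mean replicate activation of at least 50% with a set share of replicates each reaching 50%; inconclusive = only one of those two conditions met; inactive = mean below 50% and too few replicates reaching it.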

The experiment is described as follows: HSF-1 response element luciferase induction – NIH3T3-HGL cells, MG132 stress, luminescence, single point, primary screen (AID 504408).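 Note: 0% = median of the neutral control wells and 100% = twice that signal.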 To be noted: NIH3T3-HGL HSF-1 luciferase reporter, MG132, 8 h; at 9 µM; stronger effect = higher value; 100% = twice DMSO control signal.
On to `Cc1ccc(S(=O)(=O)N(C)C)cc1NC(=O)COC(=O)/C=C/c1cccs1`, for which the activation was -10.8% (inactive). The value for `CCC(C)N(C(=O)CSc1ncnc2c1cnn2-c1ccccc1)C1CCS(=O)(=O)C1` (configuration not stated) was -5.54% (inactive); that for `O=C(COC(=O)/C=C/c1nc2ccccc2s1)Nc1ccccc1Oc1ccccc1` was 54.4% (active); that for `CCCCn1c(N)c(N(CC(C)C)C(=O)c2ccc(Br)o2)c(=O)[nH]c1=O` was -5.41% (inactive). The value for `CCc1cccc(C)c1NC(=O)COC(=O)CC1CCCC1` was 4.54% (inactive); that for `Cc1cccc(NC(=O)c2cc([N+](=O)[O-])ccc2N2CCN(C)CC2)c1` was 13.9% (inactive). Next, `O=C(c1ccncc1)N1CCN(S(=O)(=O)c2cc(C(F)(F)F)cc(C(F)(F)F)c2)CC1`: 4.51% (inactive); `O=C(OCC1OC(Oc2ccc(O)cc2)C(O)C(O)C1O)c1ccccc1` (configuration not stated): -4.63% (inactive).

Turning to `CCCCOc1ccc(-c2nnc(-c3ccco3)o2)cc1`, the activation is 79.3% (active). For the molecule `COc1ccc2c(c1)CCc1c(C(=O)N3CCc4ccccc4C3)noc1-2`, the activation is 6.07% (inactive). Next, `Cc1cc(NC(=O)C(C)N2C(=O)c3ccccc3S2(=O)=O)no1` (configuration not stated): -3.5% (inactive). On to `Nc1cc(N)nc(SCc2cccc(F)c2)n1`, for which the activation was 76.5% (active). Next, `COC(=O)CSc1nc(C)c2ccc(OC)cc2n1`: 17.7% (inactive). Next, `N=c1oc2ccccc2cc1C(=O)N/N=C/c1ccccc1`: 22.1% (inactive); `CCOc1cc(/C=C/c2nc3ccccc3c(=O)[nH]2)cc(Br)c1OC`: 14.8% (inactive). The value for `COc1ccc(C2=NN(C(=O)CSc3nc(=O)n4ccc(C)cc4n3)C(c3ccc(C)cc3)C2)cc1` (configuration not stated) was 9.37% (inactive); that for `CCOc1ccc2ccccc2c1/C=N/NC(=O)c1c(C)cc(C)[nH]c1=O` was 23.9% (inactive); that for `O=C(Nc1ccc(Br)cn1)c1ccc([N+](=O)[O-])cc1Cl` was 69.9% (active).

With `N#CCCN(C(=O)COC(=O)C1CCN(c2ccc(C(F)(F)F)cn2)CC1)c1ccc(F)cc1`, the activation is 9.78% (inactive). The value for `CS(=O)(=O)N(CC(=O)N1CCc2ccccc2C1)c1ccc(Br)cc1` was -4.09% (inactive); that for `O=C(NNC(=O)c1ccco1)Nc1ccccc1` was 12.4% (inactive). Next, `CC1(C)O[C@@H]2CC3C4C[C@H](F)C5=CC(=O)C=CC5(C)C4C(O)CC3(C)[C@]2(C(=O)CO)O1` (some centres not stated): -43.8% (inactive); `COc1cc2c(cc1OC)C(Cc1cc(OC)c(OC)cc1[N+](=O)[O-])=NCC2`: -5.53% (inactive). The value for `COc1ccc(Cl)cc1NC(=O)CCN1CCOCC1` was -5.06% (inactive); that for `O=C(NCCc1ccco1)C(=O)NCCC1CCCCN1S(=O)(=O)c1ccccc1` (configuration not stated) was 3.12% (inactive); that for `S=C1NC(c2ccccc2)=NCN1c1ccc(Br)cc1` was 55% (active).

For the molecule `Cc1cc(C)c(C#N)c(SCc2[nH]nc3c2C(c2ccccc2)C(C#N)=C(N)O3)n1` (configuration not stated), the activation is 64% (active). Regarding `CCc1ccccc1N1C(=O)C2C3CC(=O)C(c4ccccc43)C2C1=O` (configuration not stated), the activation was -0.868% (inactive). Next, `CCC(=O)Nc1ccc2nn(-c3ccc(F)cc3)nc2c1`: 63.6% (active); `Cc1cccc(C(=O)NCc2nnc(SC(C)C(=O)Nc3nnc(C)s3)n2C)c1` (configuration not stated): -1.45% (inactive). Next, `Cc1cc(Nc2ccc(Br)cc2)nc2ccccc12`: 0.857% (inactive); `O=C(CCC(=O)OCc1ccc(Cl)cc1)Nc1ccccc1`: 10.6% (inactive); `COc1ccc(-c2cnc(SCCNC(=O)c3ccc4c(c3)OCO4)[nH]2)cc1`: 9.08% (inactive). Regarding `C/C(CCC(=O)OC[C@H]1O[C@H](C#Cc2ccccc2)C=C[C@@H]1Oc1ccc(C)cc1)=N\OC[C@@H](O)[C@H]1O[C@@H]2OC(C)(C)O[C@@H]2[C@H]1O`, the activation was 61.7% (active). Next, `Cc1nc(-c2ccc(F)cc2)c(CC(=O)Nc2cc(S(=O)(=O)N3CCCCC3)ccc2C)s1`: 44.2% (inactive); `Cc1ccc(NC(=O)CSc2cccc3cccnc23)c(C)c1`: 4.2% (inactive). Take `CC(=O)Nc1ccc(Nc2nc3c(S(=O)(=O)c4ccc(C)c(C)c4)nnn3c3ccccc23)cc1`: the activation was 74.4% (active). Next, `CCCNC(=O)c1onc(CSc2ccc(F)cc2)c1C(=O)NC(C)C`: -0.0105% (inactive); `Cc1sc2ncnc(N3CCC(C(=O)NNC(=O)c4ccc(F)cc4)CC3)c2c1C`: -17.9% (inactive). The value for `COc1cccc(NC(=O)CSc2nccn(-c3ccc4c(c3)OCCO4)c2=O)c1` was 8.35% (inactive). For the molecule `CC(=O)NC(Cc1c[nH]c2ccccc12)C(=O)NCCc1ccccc1` (configuration not stated), the activation is -11.2% (inactive). `COc1ccc(-c2cc(C(=O)N/N=C/c3cccnc3)c3ccccc3n2)c(OC)c1`: the activation was 5.29% (inactive). The value for `COC(=O)CNC(c1ccccc1Cl)c1cc(Br)ccc1NC(=O)CCN1CCOCC1` (configuration not stated) was 57.8% (active); that for `CCOc1ccc(C(C)=O)cc1COC(=O)CN1C(=O)NC2(CCCC2)C1=O` was -13.7% (inactive); that for `Cc1cc(C)n2nc(C(=O)OCC(=O)N(CCC#N)c3ccc(F)cc3)nc2n1` was 12.7% (inactive). The value for `Cc1ccc(NNC(=O)c2cccs2)cc1Cl` was 69.2% (active); that for `FC(F)Oc1ccc(NC(=S)NCc2ccco2)cc1Cl` was 7.43% (inactive). The value for `Cc1ccc(N2CCN(c3ccc([N+](=O)[O-])cn3)CC2)c(C)c1` was 14% (inactive); that for `Cc1cc(C)c(S(=O)(=O)n2cc(C(C)C(N)C(=O)O)c3ccccc32)c(C)c1` (configuration not stated) was 0.109% (inactive); that for `CCC(c1nnnn1Cc1ccco1)N(CCc1ccccc1)Cc1cc2ccc(OC)cc2[nH]c1=O` (configuration not stated) was 9.84% (inactive).

As to `COc1ccc(S(=O)(=O)N2CCCC2CNC(=O)C(=O)NC2CC2)cc1` (configuration not stated), the activation is 5.75% (inactive). The value for `S=c1[nH]c(-c2cccs2)cn1-c1ccccc1` was 33.3% (inactive); that for `O=C1CC(c2cccc(Cl)c2)CC(O)=C1C=Nc1ccccc1` (configuration not stated) was 116% (active).

`O=C(NCCNc1ccc([N+](=O)[O-])cc1Cl)c1ccccc1F`: the activation was 18.7% (inactive). Next, `Cc1[nH]c(=O)c(C(=O)/C=C/c2ccccc2)c2c1CCCC2`: 71% (active).

For the molecule `Cc1ccc(SCC(=O)Nc2nncs2)cc1`, the activation is -2.82% (inactive). The value for `CN(C)CCn1c2c(c(SCC(=O)Nc3ccccc3C(F)(F)F)nc1=O)CCCC2` was -8.06% (inactive); that for `CC(=O)Nc1ccc(N2C(=O)C3C4C=CC(CC4)C3C2=O)cc1` (configuration not stated) was 6.25% (inactive). Next, `CCOC(=O)N1CCN(Cc2nnc(-c3ccccc3Cl)o2)CC1`: -16.1% (inactive); `Cc1noc(C)c1/C=N/Nc1ccc2ccccc2n1`: 59.1% (active); `CCS(=O)(=O)c1ccc2oc(SCC(=O)N3c4ccccc4CC3C)nc2c1` (configuration not stated): -9.09% (inactive). The value for `Nc1scc(-c2ccncc2)c1Cl` was 11.5% (inactive); that for `COc1ccccc1C(=O)NC(=O)COC(=O)C1CC1` was 16% (inactive). On to `Cc1ccc(NC(=O)CN2C(=O)NC(C)(c3ccc(Cl)cc3)C2=O)c(Br)c1` (configuration not stated), for which the activation is 78.5% (active). The value for `Cc1cccc(NC(=O)CSc2nc3[nH]ncc3c(=O)[nH]2)c1` was 7.39% (inactive). For the molecule `COc1ccc(CNS(=O)(=O)c2cc3c4c(c2)CCN4C(=O)CC3)cc1`, the activation is 30.7% (inactive). The value for `Cc1ccc(OCCNC(=O)CN2C(=O)NC3(CCCC3)C2=O)cc1` was 2.14% (inactive); that for `CN(C)CCCN(C(=O)c1ccc(S(=O)(=O)N2CCCCCC2)cc1)c1nc2cc3c(cc2s1)OCCO3` was -46.2% (inactive); that for `O=C(COc1ccccc1)Nc1ccc(F)cc1` was 1.97% (inactive). Next, `COc1ccc(C(C(=O)NCC2CCCO2)N(C(=O)Cn2nnc3ccccc32)c2ccc(NC(C)=O)cc2)cc1OC` (configuration not stated): 84% (active). The value for `c1c2c(cc3sc(N4CCCCC4)nc13)OCCO2` was -56.8% (inactive).

For the molecule `Cc1noc(C)c1COc1ccccc1C(=O)N(C)CC(=O)Nc1cccc(F)c1`, the activation was -1.32% (inactive). Next, `O=C(NC1CCCC1)c1cc(-c2ccccc2)on1`: 61.2% (active); `COc1ccc(C(=O)Nc2c(Cl)cc(Cl)cc2C(=O)N2CCC(C)CC2)cc1`: 18% (inactive); `O=c1c2ccccc2nc2n1C(CSc1ccc(Cl)cc1)CN2` (configuration not stated): -13% (inactive). As to `CC1(C)C/C(=N/Nc2ccc([N+](=O)[O-])cc2[N+](=O)[O-])C(C)(C)O1`, the activation is -1.15% (inactive). The value for `COc1ccc(F)cc1S(=O)(=O)NCC(c1ccc2c(c1)OCO2)N1CCN(C)CC1` (configuration not stated) was 7.05% (inactive). The value for `Cc1ccc(OCC(=O)Nc2nnc(-c3ccco3)s2)cc1` was 2.22% (inactive). Regarding `COc1ccc(C(=O)CCc2ccccc2O)c(OC)c1`, the activation is 58% (active). The value for `COc1ccc(-c2nc3ccccc3c(=O)n2CCc2ccc(O)cc2)cc1` was 29.5% (inactive); that for `O=C(Nc1ccccc1N1CCOCC1)c1csc2c1CCCC2` was 6.54% (inactive). As to `O=C(CSc1n[nH]c(-c2cccs2)n1)N1CCCCC1`, the activation was -14% (inactive). For `O=C1[C@H]2[C@@H](c3ccc(Cl)cc3)N3C(=O)N(c4cccc(F)c4)C(=O)[C@@]3(Cc3ccccc3)[C@H]2C(=O)N1C1CCCCC1`, the activation was -0.394% (inactive). Next, `COC(=O)[C@]1(C)N[C@H](c2ccc(-c3ccc(Cl)c(Cl)c3)cc2)[C@@H]2C(=O)N(C)C(=O)[C@@H]21`: 23% (inactive); `O=C1Oc2ccccc2C(=O)/C1=C/c1ccccc1O`: -36.2% (inactive); `COc1ccc(S(=O)(=O)N2CCCCC2)cc1NC(=O)C1CC(=O)N(c2ccc3c(c2)OCCO3)C1` (configuration not stated): 1.34% (inactive). On to `COCCCn1c(SCC(=O)Nc2oc(C)c3c(C)n[nH]c(=O)c23)nc2sc3c(c2c1=O)CCC3`, for which the activation was 0.458% (inactive). Next, `Cc1noc(NS(=O)(=O)c2ccc(N/C=C/C(=O)c3ccccc3)cc2)c1C`: -20.4% (inactive); `Cc1csc(NC(=S)Nc2cccc(Cl)c2)n1`: 58.4% (active); `CCCCCN(C(=O)CCC(=O)OCCOc1ccc(OC)cc1)c1c(N)n(CCCC)c(=O)[nH]c1=O`: 2.74% (inactive). Next, `CCN(C(=O)CSc1nnc(-c2ccc(OC(F)F)cc2)n1N)C1CCS(=O)(=O)C1` (configuration not stated): -15.1% (inactive); `COc1ccc(-c2csc(-c3cccs3)n2)cc1OC`: 19.1% (inactive).
